Source: PubChem BioAssay (National Center for Advancing Translational Sciences (NCATS))
BAZ2B inh: BAZ2B (human) inhibition. 360,000 tested, 4.4% active. AlphaScreen BAZ2B-H3K14Ac peptide displacement. Potency, µM (top dose mostly 114 µM), without a hit: top-dose activity change, negative = inhibition, usual class: inhibitors; also: % is scaled to controls: 0 for no effect and ±100 for the full control effect; nearly all actives have a fitted effect of over 60% in size
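Multi-concentration screen (max 110 uM) measuring displacement of acetylated histone H3 peptide from BAZ2B by AlphaScreen, using 50 nM protein, 50 nM peptide and 10 ug/mL streptavidin donor plus Ni-chelate acceptor beads.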
G9a inh: blocks human histone lysine methyltransferase G9a | G9a H3K9 monomethylation, AlphaScreen, 2 h | Potency, µM (top dose mostly 102 µM), for the others: at the highest dose activity, negative = inhibition, hits mostly inhibitors | AID 504332 | 350,000 tested, 8.8% active | Q96KQ7; also: % is scaled to controls: 0 for no effect and ±100 for the full control effect; nearly all actives have a fitted effect of over 75% in size
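Readings reflect AlphaScreen signal from monomethyl-H3K9 antibody detection. HMT at 20 nM; substrate b-H3K9 500 nM; cofactor SAM 20 uM; 2 h RT reaction; compounds tested as titrations in qHTS with 15 min preincubation.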
GLS inh: glutaminase GLS (human) inhibition; GLS enzymatic activity, qHTS titration; O94925; Potency, µM (titrated, usually from 45.5 µM), for the others: top-dose activity change, negative = inhibition, actives largely listed as inhibitors; 410,000 tested, 0.21% active; also: % is scaled to controls: 0 for no effect and ±100 for the full control effect
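Read-out is an Amplex red fluorescence increase coupled through glutamate oxidase and HRP, measured before and after 30 min room-temperature incubation. hKGA is in 45 mM KH2PO4 (pH 8.2) with 0.02% Tween-20; glutamine added as 1mM solution.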
HP1b chromo inh: blocks HP1-beta chromodomain binding to methylated histone tails; P83916; AlphaScreen HP1-beta / biotin-H3K9me3 peptide binding; Potency, µM (highest dose often 114 µM), without a hit: top-dose activity change, negative = inhibition, usual class: inhibitors; 390,000 tested, 0.56% active; AID 540317; also: nearly all actives have a fitted effect of over 70% in size
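Compound inhibition of the preformed complex between 50 nM HP1-beta and 50 nM biotinylated H3K9me3 peptide was read by AlphaScreen. Buffer was PBS pH 7.4 with 0.01% Tween-20. Incubations ran 30 min at room temperature, with 10 ug/mL donor/acceptor beads.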
L3MBTL1 inh: blocks human L3MBTL1; Q9Y468; 230,000 tested, 0.66% active; Potency, µM (titrated, usually from 57.1 µM), without a hit: top-dose activity, negative = inhibition, actives largely listed as inhibitors; AID 485360; AlphaScreen L3MBTL1–H3K9me1 peptide binding; also: % is scaled to controls: 0 for no effect and ±100 for the full control effect; nearly all actives have a fitted effect of over 60% in size
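Displacement of a biotinylated histone H3(1-15) peptide monomethylated at Lys9 (75 nM) from L3MBTL1 (50 nM) was measured by AlphaScreen after a 30 min room-temperature compound incubation; cefsulodin titration served as intraplate control.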
JMJD2A Tudor: blocks the human JMJD2A Tudor domain; O75164; AlphaScreen JMJD2A-Tudor / H3K4me3 peptide binding; Potency, µM (titrated, usually from 114 µM), for the others: top-dose activity change, negative = inhibition, most hits filed as inhibitors; 390,000 tested, 4.4% active; also: % is scaled to controls: 0 for no effect and ±100 for the full control effect; nearly all actives have a fitted effect of over 50% in size
Active calls of the source: *; ? = inconclusive; / = no result given; [ ] = dose if it differs, or a comment. Sampled rows, rich in hits. Any-hit rate of the full collection: about 10%. Calls follow the shape of the dose curve; as a rule, active = well fitted curve in the direction sought with a large enough effect; inconclusive = small, poorly fitted or top-dose-only effect, or another doubt; inactive = no such curve, though single readings can be large; an effect the other way counts as inactive or inconclusive. Potency is read from the fitted curve at half-maximal effect.

SMILES | BAZ2B inh | G9a inh | GLS inh | HP1b chromo inh | L3MBTL1 inh | JMJD2A Tudor
Cc1cc(NC(=O)C(C)C)ncc1NC(=O)c1ccccn1 | 50µM* | 18µM* | 9% | -7% | 10% | -15%
Cc1cccc(OCCCn2ccnc2)c1 | -7% | -4%[59 µM] | 0% | 14% | / | -14%
COCCN(Cc1cc2cc3c(cc2nc1Cl)OCO3)C(=O)c1ccc(C)cc1 | 10µM* | -24% | -3% | 16% | 28µM* | -7%
OC(c1ccccc1)(c1nc(-c2ccc3c(c2)OCO3)cs1)C(F)(F)F (stereo not given) | / | / | 5% | / | / | /
Cn1cc(Cl)c(-c2n[nH]c(=S)n2-c2ccc(F)cc2)n1 | -3% | 7.9µM* | 5% | 47% | 8% | ?
Cc1c(Cl)cccc1NC(=O)c1ccc(NC(=O)N2CCSc3ncccc32)cc1 | 1% | ? | 3% | 32% | / | -1%
CC(=O)N1N=C(c2ccco2)CC1c1cc2cc(C)ccc2nc1Cl (stereo not given) | 0% | / | 5.6µM* | 27% | -5% | 8%
COc1cc(C(=O)N2CCNCC2)cc(OC)c1OC | 2% | / | -1% | 54% | 5% | -7%
Cc1ccc(C)n1-c1sccc1C(=O)O | 18µM* | 13µM* | ? | ? | / | ?
CC(C)c1nc(SCC(=O)c2ccc(F)cc2)c2ccccc2n1 | 49% | 40µM* | 2% | 104% | 87% | 118%
CCOC(=O)c1c(C)c(C(=O)NCc2ccco2)c(C)n1CC | -13% | ? | -2% | 15% | / | -12%
Nc1cc(S(=O)(=O)N2CCN(S(=O)(=O)c3ccc4c(c3)OCCO4)CC2)ccn1 | / | / | / | / | / | -35%
O=C(Nc1ccccc1)Nc1ccc2ncoc2c1 | -21% | 24%[12.7 µM] | 0% | 34% | -8% | -4%
COc1ccc2[nH]cc(C(=O)CN3CCN(C(=O)c4ccco4)CC3)c2c1 | 1% | ? | 10% | 12% | -3% | -9%
N#Cc1ccc(NC(=O)Cn2c3[n+](c4ccc(C(F)(F)F)cc42)CCCCC3)cc1 | -13% | ? | 0% | -8% | -3%[11.4 µM] | 14µM*
CCOC(=O)N1CCC(N2Cc3cccc(C(=O)NCC4CCN(CC(C)C)C4)c3C2=O)CC1 (stereo not given) | 9% | 50µM* | -1% | 11% | / | -15%
O=C(O)CSc1ncnc2nc[nH]c12 | -2% | -29%[59 µM] | -1% | 34% | / | -18%
Cc1noc(Cn2c(=O)c3cc4c(cc3n(CC(=O)Nc3cccc(Cl)c3)c2=O)OCO4)n1 | -3% | -33%[59 µM] | -3% | 16% | / | -11%
CCN1CCn2c3c(c4cccc(C)c42)CCCC31 (stereo not given) | ? | 71µM* | 6% | -7% | -6% | ?
Cn1cccc1/C=C1/SC(=S)N(CC(=O)O)C1=O | -33% | 50µM* | 5% | 9% | / | -24%
COC(=O)c1ccc(C2NC(=O)CCC2[N+](=O)[O-])cc1 (stereo not given) | -2% | 0% | -6% | 6% | / | -6%
O=C(Nc1ccc(F)cc1F)c1noc2c1CCc1ccccc1-2 | 4% | -2%[59 µM] | ? | 52% | / | 4%
O=C(c1cccs1)N1CCc2c([nH]c3ccccc23)C1c1ccc(Cl)cc1 (stereo not given) | -39% | ? | 0% | -18% | -9% | -36%
Cc1ccc(-c2nc3ccccc3o2)cc1NC(=O)c1cccc2c(Cl)cccc12 | -15% | -6%[59 µM] | -5% | 4% | / | -17%
Cc1cc([N+](=O)[O-])cc(/C=N\NC(=O)C2COc3ccccc3O2)c1O (stereo not given) | 28µM* | -51% | 27% | 30% | 25µM* | 50µM*
SMILES | BAZ2B inh | G9a inh | GLS inh | HP1b chromo inh | L3MBTL1 inh | JMJD2A Tudor
N#CCCNC(=O)CCN1CCCCC1 | -7% | 56µM* | 4% | 8% | / | -7%
Brc1ccccc1OCCCCCN1CCCC1 | -4% | 4%[0.0925 µM] | / | / | -2% | /
Cc1ccc(-n2ncc3c(N4CCCCCC4)ncnc32)cc1 | 29% | 84%[59 µM] | 3% | 93% | / | 51%
COc1ccc(CNC(=O)CCC2N=C3c4ccccc4N=C(SCC(=O)NCCc4ccc(OC)c(OC)c4)N3C2=O)cc1 (stereo not given) | -11% | 6%[59 µM] | 24% | -3% | / | -28%
COc1ccc2c(c1)c(C(=O)CN1CCN(c3ccccc3)CC1)c(C)n2C | ? | 35µM* | 4% | -7% | -28% | -33%
O=C(CSc1nnc(-c2cccnc2)o1)Nc1cccc(Cl)c1 | -8% | 45µM* | 2% | 29% | / | -8%
O=C(CSc1ccc(-c2ccco2)nn1)N1CCCCC1 | ? | 22µM* | -16% | 24% | / | -5%
O=S(=O)(N/N=C/c1cccnc1)c1ccc(Cl)c(Cl)c1 | -5% | 18µM* | 11% | 13% | -3% | -16%
C=CCOC(=O)C1=C(C)NC(SCC(=O)OCC)=C(C#N)C1c1ccc(O)c(OC)c1 (stereo not given) | 6% | 32µM* | 8% | 29% | -3% | -15%
O=C(CN1CCN(c2ccc([N+](=O)[O-])cc2)CC1)c1ccccc1 | -26% | 7.1µM* | 2% | -4% | / | ?
CCc1ccc(N2C(=O)c3cc(N4CCOCC4)c([N+](=O)[O-])cc3C2=O)cc1 | 6% | -9%[59 µM] | / | / | 8% | /
COCCCNC(=O)Cn1cc(C(C)=O)c2ccccc21 | 6% | -4% | 1% | 12% | 8% | -11%
C=C1CCN(C(Cc2ccccc2)C(=O)NC2CCN(Cc3ccccc3)CC2)S(=O)(=O)c2ccccc21 (stereo not given) | / | / | / | 15% | / | -17%
CN1CCN(CCC(=O)N/N=C/c2cc3c(cc2[N+](=O)[O-])OCO3)CC1 | -30% | ? | -3% | -1% | / | 4µM*
C(=N\Nc1nc(Nc2ccccc2)nc(N2CCOCC2)n1)/c1c[nH]c2ccccc12 | 32µM* | / | 23% | -12% | -14% | 50µM*
Cc1cccc(/C(N)=N/OC(=O)N2c3ccccc3Sc3ccccc32)c1 | ? | ? | 13% | -5% | -8% | ?
Cc1cccc(NC(=O)N2CCN3CCCCC3C2)c1C (stereo not given) | ? | -21%[59 µM] | 0% | 24% | / | -5%
C/C=C/C(=O)[C@@H](C)[C@@H](/C=C/C[Si](C)(C)C)C(C)C | / | / | / | 14% | / | -5%
